Test results: ChEMBL document CHEMBL1201862, “PubChem BioAssay data set” (2004)
The campaign covered roughly 400,000 compounds. About 2,100 (0.53%) were called active. Not shown: some 14% with an inconclusive outcome. No rule for the calls is given here. Only a selection was taken, and actives are over-represented in it overall.

Each compound was assayed against Ataxin-2 (Homo sapiens) (UniProt Q99700) (assay: qHTS for Inhibitors of ATXN expression.).
Chain of Ataxin-2 (Homo sapiens) (Q99700 whole entry): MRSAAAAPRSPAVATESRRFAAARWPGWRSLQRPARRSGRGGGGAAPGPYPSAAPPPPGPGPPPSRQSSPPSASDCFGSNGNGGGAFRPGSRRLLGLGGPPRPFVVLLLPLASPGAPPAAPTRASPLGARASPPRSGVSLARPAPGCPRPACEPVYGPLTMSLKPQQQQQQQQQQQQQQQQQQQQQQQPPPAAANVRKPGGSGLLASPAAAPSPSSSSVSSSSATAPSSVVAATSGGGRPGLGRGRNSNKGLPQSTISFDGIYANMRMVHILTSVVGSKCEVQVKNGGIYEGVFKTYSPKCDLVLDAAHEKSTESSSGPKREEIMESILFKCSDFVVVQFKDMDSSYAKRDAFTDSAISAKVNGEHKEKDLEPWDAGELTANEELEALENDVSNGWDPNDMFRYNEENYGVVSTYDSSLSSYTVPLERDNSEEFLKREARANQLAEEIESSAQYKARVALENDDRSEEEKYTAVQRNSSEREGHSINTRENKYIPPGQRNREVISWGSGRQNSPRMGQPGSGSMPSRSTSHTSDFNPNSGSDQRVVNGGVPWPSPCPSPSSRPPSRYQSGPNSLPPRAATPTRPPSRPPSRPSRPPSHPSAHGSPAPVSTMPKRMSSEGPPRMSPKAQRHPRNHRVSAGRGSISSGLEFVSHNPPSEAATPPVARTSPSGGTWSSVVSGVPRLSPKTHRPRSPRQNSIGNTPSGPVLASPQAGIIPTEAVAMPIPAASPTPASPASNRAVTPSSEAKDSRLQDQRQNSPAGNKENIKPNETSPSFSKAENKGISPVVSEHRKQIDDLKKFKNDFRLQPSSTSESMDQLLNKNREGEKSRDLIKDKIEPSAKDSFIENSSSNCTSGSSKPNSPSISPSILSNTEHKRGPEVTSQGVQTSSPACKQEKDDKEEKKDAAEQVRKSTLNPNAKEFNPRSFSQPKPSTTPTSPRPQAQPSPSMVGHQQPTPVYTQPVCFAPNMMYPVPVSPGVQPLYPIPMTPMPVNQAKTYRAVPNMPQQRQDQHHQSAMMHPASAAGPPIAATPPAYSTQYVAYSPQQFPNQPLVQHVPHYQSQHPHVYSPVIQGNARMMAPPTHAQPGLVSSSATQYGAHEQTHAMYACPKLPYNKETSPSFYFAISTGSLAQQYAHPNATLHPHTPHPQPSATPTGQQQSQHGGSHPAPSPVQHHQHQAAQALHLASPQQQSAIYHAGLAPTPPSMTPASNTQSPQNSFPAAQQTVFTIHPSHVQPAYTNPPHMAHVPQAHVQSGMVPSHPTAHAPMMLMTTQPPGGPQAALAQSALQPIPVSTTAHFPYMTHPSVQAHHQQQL
Type: functional
With `Cc1cccc(Cl)c1OCCCn1ccnc1` the Potency was “inactive”. `CC(C)(C)c1ccc2c(c1)N(CC(=O)N1CCCC1)C(=O)CO2` was tested, and the Potency was “inactive”. `COc1ccc(C2CC(c3ccccc3F)=NN2c2ccc(S(N)(=O)=O)cc2)cc1` (configuration not stated) was tested, and the Potency was “inactive”. In the case of `CC(Sc1nnc(-c2cccnc2)o1)C(=O)NC1CCCCC1` (configuration not stated), the Potency is reported as “inactive”. In the case of `Nn1cnnc1SCC(=O)N1CCc2ccccc2C1`, the Potency is reported as “inactive”. For `CCNC(=O)c1cc2c(=O)n3cccc(C)c3nc2n(CCc2ccccc2)c1=N`, the Potency was “inactive”. With `COc1ccc(-c2cc(=O)oc3cc(O)ccc23)cc1` the Potency was “inactive”. For `CC1(C(=O)NNC(=O)c2ccc(=O)oc2)CC1Br` (configuration not stated), the Potency was “inactive”. With `CC(C)NC(=O)N1c2ccccc2Sc2ccccc21` the Potency was “inactive”. In the case of `COc1ccc2sc(-c3ccc(N(C)C)cc3)c(C#CC(C)(C)O)c2c1`, the Potency is reported as “inactive”. For `O=C1C=CC(c2c[nH]c3ccccc23)CC1` (configuration not stated), the Potency was 35.5 µM (active). With `O=C(O)CCC(=O)N1CCN(c2nc(-c3ccccc3)c3ccccc3n2)CC1` the Potency was “inactive”. For `COc1ccc(NC(S)=Nc2ccc3nsnc3c2)cc1`, the Potency was “inactive”. `NC(=NOC(=O)Cc1ccccc1[N+](=O)[O-])c1cccc(Br)c1` was tested, and the Potency was “inactive”. With `COCCCNC(=S)N/N=C/c1ccc(O)cc1O` the Potency was “inactive”. For `CCN(CC)c1ccc2cc(-c3nnc(-c4cccc(Cl)c4)o3)c(=O)oc2c1`, the Potency was “inactive”. With `Cc1c2c(n3c(nc4ccccc43)c1C#N)N(CCN(C)C)CC2` the Potency was “inactive”. In the case of `Cc1cccc(C(=O)NCC(=O)N2CC=C(c3ccccc3)CC2)c1`, the Potency is reported as “inactive”. `O=C(NCc1ccccc1Cl)c1ccc2c(=O)n(CC3CCCO3)c(=S)[nH]c2c1` (configuration not stated) was tested, and the Potency was “inactive”. `O=C(N/N=C/c1ccsc1)C1CC1` was tested, and the Potency was “inactive”. In the case of `Cc1ccc(S(=O)(=O)N[C@@H](Cc2ccccc2)C(=O)N2CCC[C@@H]2C(=O)O)cc1`, the Potency is reported as “inactive”. With `Cc1ccc(CSc2nnc(SCC(=O)N/N=C/c3c[nH]c4ccccc34)s2)cc1` the Potency was 5.97 µM (active). With `CC1(C)CC(=O)C2=C(C1)N1C(=C(C#N)C2c2ccc(Cl)cc2)N=C(N)c2ccccc21` (configuration not stated) the Potency was 22.4 µM (active). For `CCCc1cc(NCCCN(C)C)n2c(nc3ccccc32)c1C#N`, the Potency was “inactive”. `CC(=O)c1cc2c(s1)-c1cc(F)ccc1OC2` was tested, and the Potency was “inactive”. In the case of `CCOC(=O)C1=C(C#N)C(C(=O)OCC)c2ncccc21` (configuration not stated), the Potency is reported as “inactive”. `COc1cc(CNCCCN2CCOCC2)cc(Br)c1OCc1ccc(Cl)cc1` was tested, and the Potency was 33.6 µM (active). `COc1cc2c(cc1OC)CN(C1CCC(C(C)(C)C)CC1)CC2` (configuration not stated) was tested, and the Potency was “inactive”. In the case of `CC(=O)Nc1cccc(C(=O)/C=C/c2ccc(Br)cc2)c1`, the Potency is reported as 20 µM (active). `C(=C\c1ccco1)/C1=NN(c2ccccc2)C(c2ccco2)C1` (configuration not stated) was tested, and the Potency was “inactive”. In the case of `CNC(=O)c1ccc(-c2sc3nc(N4CCOCC4)c4c(c3c2N)CC(C)(C)OC4)o1`, the Potency is reported as “inactive”. With `Fc1ccc(-n2c(-c3cccs3)nc3nc4ccccc4nc32)cc1` the Potency was “inactive”. `O=C(Nc1ccc(F)cc1)c1cccc2ccccc12` was tested, and the Potency was “inactive”. With `COc1ccc(C)cc1Nc1n[n+](-c2ccccc2)c(-c2c(OC)ccc3ccccc23)s1` the Potency was 20 µM (active). With `O=C(NCCNC1CCC(c2ccccc2)CC1)c1cccs1` (configuration not stated) the Potency was “inactive”. `O=c1oc2ccccc2cc1-c1nc2c(s1)CCc1ccccc1-2` was tested, and the Potency was “inactive”. With `CCCCCCn1c(=O)n2n(c1=O)[C@@H]1CN(S(=O)(=O)c3ccc(C)cc3)C[C@]1(O)[C@@H](OC(=O)NCc1ccccc1F)C2` the Potency was 35.5 µM (active). For `C/C(=N\Nc1ccc([N+](=O)[O-])cc1)c1ccco1`, the Potency was “inactive”. In the case of `O=[N+]([O-])c1ccc(-c2csc(N3CCCCCC3)n2)cc1`, the Potency is reported as “inactive”. `CCOc1ccc2nc(NCCNS(=O)(=O)c3ccccc3)c(C#N)cc2c1` was tested, and the Potency was “inactive”. With `CCOC(=O)c1cc2c(=O)n3ccccc3nc2n(CC2CCCO2)/c1=N\C(=O)c1ccc(OC)cc1OC` (configuration not stated) the Potency was “inactive”. For `CCCc1c(C(=O)N/N=C/c2c[nH]c3ccccc23)nnn1-c1nonc1N`, the Potency was “inactive”. With `COc1ccc(CN2C(=O)c3cccnc3C2=O)cc1S(=O)(=O)N1CCOc2ccccc21` the Potency was “inactive”. For `NC(Cc1ccc(F)cc1)c1csc(Nc2nncc3ccccc23)n1` (configuration not stated), the Potency was 39.8 µM (active). In the case of `CC(=O)/C=C/n1c(=S)oc2ccccc21`, the Potency is reported as 9.47 µM (active). In the case of `CCN(CC(=O)Nc1ccc(NC(C)=O)cc1)C(=O)CSC(=S)N1CCCC1`, the Potency is reported as 3.55 µM (active). For `COc1ccc(-c2nc3ccc(NS(=O)(=O)c4ccc(C)cc4)cc3o2)cc1`, the Potency was 39.8 µM (active). With `Oc1c(Cl)cc(Cl)cc1/C=N\c1cc(C(F)(F)F)ccc1N1CCc2ccccc2C1` the Potency was “inactive”. `CCCCN(CC)C(=O)c1nn(-c2ccc(OC)cc2)c(=O)c2c1c1ccccc1n2C` was tested, and the Potency was 20 µM (active). `O=C(CCl)N1N=C(c2ccco2)CC1c1cccs1` (configuration not stated) was tested, and the Potency was 17.8 µM (active). With `Cc1ccn2c(Nc3ccc(C(C)C)cc3)c(-c3cccnc3)nc2c1` the Potency was 39.8 µM (active). For `COc1ccccc1Cc1c(-c2cccc(Cl)c2)nc2ccc(C)cn12`, the Potency was 22.4 µM (active). `COc1cccc(/C=C2\SC(=S)N(CCC(=O)NNC(=O)c3ccccc3OC)C2=O)c1` was tested, and the Potency was “inactive”. In the case of `CCCCOc1ccc(C(=O)NCCc2ccccc2)cc1`, the Potency is reported as “inactive”. For `C[C@@H]1CN([C@H](C)CO)S(=O)(=O)c2ccc(C#Cc3ccccc3F)cc2O[C@@H]1CN(C)C(=O)Cc1ccccc1`, the Potency was 25.1 µM (active). `COc1ccc(CCNC(=O)COC(=O)C2CC2C)cc1OC` (configuration not stated) was tested, and the Potency was “inactive”. With `CCN(CC)c1ccc2cc(NC(=O)CCC(=O)O)c(=O)oc2c1` the Potency was “inactive”. `C[C@@H]1CN([C@H](C)CO)S(=O)(=O)c2ccc(C#C[C@@H](C)O)cc2O[C@@H]1CN(C)Cc1ccc(-c2ccccc2)cc1` was tested, and the Potency was 20 µM (active). With `CCC(=O)N(CC)C1=C(O)C(=O)c2ccccc2C1=O` the Potency was “inactive”. `O=C1C(Nc2ccccc2)=C/C(=N/S(=O)(=O)c2cccs2)c2ccccc21` was tested, and the Potency was 8.91 µM (active). `O=C(COC(=O)/C=C/c1ccccc1)NCCC1=CCCCC1` was tested, and the Potency was “inactive”. With `Nc1[nH]c(C(=O)c2ccccc2)c(-c2ccc(F)cc2)c1C(=O)NCCc1c[nH]c2ccccc12` the Potency was 39.8 µM (active). For `CSc1ccccc1NC(=O)c1cc(C2CC2)on1`, the Potency was “inactive”. With `Cc1ccc(-c2cc(C(=O)Nc3ccccn3)c3ccccc3n2)o1` the Potency was “inactive”. `COc1ccc(NC(=O)c2cc(-c3ccco3)on2)c(OC)c1` was tested, and the Potency was “inactive”. `OC[C@@H]1[C@@H](c2ccc(F)cc2)C(c2ccccc2)=NN1c1ccccc1` was tested, and the Potency was “inactive”. `Cc1cc2c(NC(=O)CC(C)(C)CC(=O)O)cccc2nn1` was tested, and the Potency was “inactive”. `O=C(Nc1cc[n+](-c2nc3ccccc3nc2[N-]S(=O)(=O)c2ccccc2)cc1)c1cccs1` was tested, and the Potency was “inactive”. `COc1ccccc1C1C=C(c2ccc(F)cc2)Nc2nc(-c3ccc(Cl)cc3)nn21` (configuration not stated) was tested, and the Potency was “inactive”. In the case of `Nc1nnc(-c2cc3ccccc3oc2=O)s1`, the Potency is reported as “inactive”. For `COc1ccc(C=Cc2ccc3ccccc3n2)c(OC)c1`, the Potency was “inactive”. With `COc1ccc(Cl)cc1NC(=O)CN(c1cc(C)cc(C)c1)S(=O)(=O)c1c(C)n[nH]c1C` the Potency was 35.5 µM (active). In the case of `COc1ccc(-c2c3c(nc4sc(C(=O)Nc5ccccc5)c(N)c24)CCC3)cc1`, the Potency is reported as “inactive”. For `CC(=O)Nc1ccc(C2CC(c3ccc(Cl)cc3)=NN2c2ccccc2)cc1` (configuration not stated), the Potency was “inactive”. With `N#CC1=C(N)Oc2ccc3ccccc3c2C1c1cccnc1` (configuration not stated) the Potency was 12.6 µM (active). In the case of `O=C(NCc1cccs1)c1cc(C2CC2)on1`, the Potency is reported as “inactive”. In the case of `COc1ccc(N2C(=O)CC(NNc3ncc(Cl)cc3Cl)C2=O)cc1` (configuration not stated), the Potency is reported as “inactive”. For `COc1ccc(C2=CC(c3ccc(Cl)cc3)n3cnnc3N2)cc1OC` (configuration not stated), the Potency was “inactive”. With `C=CCS(=O)(=O)c1nc2ccccc2s1` the Potency was 35.5 µM (active). `Cc1cc(Br)ccc1NC(=O)CNC(=O)c1cnn(C)c1` was tested, and the Potency was “inactive”. With `CC(C)C(=O)Nc1ccc(S(=O)(=O)Nc2nccc(/C=C/c3ccccc3)n2)cc1` the Potency was “inactive”. `O=C1OCCN1C(=O)[C@H]1[C@H](c2ccc(Cl)cc2)C(c2cccc(Cl)c2)=NN1c1ccccc1` was tested, and the Potency was “inactive”. `Nc1c(C(=O)Nc2ccc(Br)cc2)sc2nc(-c3ccco3)ccc12` was tested, and the Potency was “inactive”. For `CCOc1cc(/C=C2\CN(C)C/C(=C\c3ccc(O)c(OCC)c3)C2=O)ccc1O`, the Potency was 15.8 µM (active). For `COc1cccc(NC(=O)CN2C(=O)c3cccc4cccc2c34)c1`, the Potency was “inactive”. In the case of `COc1cc(C(=O)NCCCNc2nc3cc(C)c(C)cc3cc2C#N)cc(OC)c1OC`, the Potency is reported as “inactive”. `O=[N+]([O-])c1ccc2c(c1)c1ccccc1n2CCO` was tested, and the Potency was “inactive”. In the case of `Cc1cccc(NC(=O)NNC(=O)c2cc3ccccc3cc2O)c1C`, the Potency is reported as “inactive”. With `Cc1ccc2nc(N3CCN(CCO)CC3)nc(-c3ccccc3)c2c1` the Potency was “inactive”. `CCn1cc(C2N3CC4(C)CN2CC(C)(C3)C4=O)c2ccccc21` (configuration not stated) was tested, and the Potency was “inactive”. In the case of `O=C(C(Cc1ccccc1)n1cccc1)N1CCCCC1` (configuration not stated), the Potency is reported as “inactive”. With `O=C(c1coc(=O)c(Br)c1)N1CCC(C(O)(c2ccccc2)c2ccccc2)CC1` the Potency was “inactive”. With `Cc1c(Cl)cccc1NC(=O)C1CCCN(C(=O)c2cnn(-c3ccccc3)c2-n2cccc2)C1` (configuration not stated) the Potency was 39.8 µM (active). `Cc1cc(S(=O)(=O)Nc2cccc(-c3ccc(N4CCOCC4)nn3)c2)c(C)cc1Cl` was tested, and the Potency was 39.8 µM (active). In the case of `Cc1cccc(-n2nc(C)c3c2N=C2CCCC(O)=C2C3c2ccccn2)c1` (configuration not stated), the Potency is reported as “inactive”. With `CC(C)(C)c1ccc(C(=O)N2CCC(=O)N(C(COCc3ccccc3)Cc3ccccc3)CC2)cc1` (configuration not stated) the Potency was 28.2 µM (active). `CC(NC(=O)c1cc2c(=O)n3ccccc3nc2n(CC2CCCO2)c1=N)c1ccccc1` (configuration not stated) was tested, and the Potency was “inactive”. `CC(C(=O)NCC1CCCCC1)N(C)CC(=O)Nc1ccc(N2CCOCC2)cc1` (configuration not stated) was tested, and the Potency was “inactive”. For `COC(=O)c1ccc(CSc2cc(C)c3cccc(C)c3n2)o1`, the Potency was “inactive”. In the case of `CN1CCN(C(=O)c2cc3nc(-c4ccco4)cc(C(F)(F)F)n3n2)CC1`, the Potency is reported as “inactive”. `O=S(=O)(NCC(Nc1ccc(Cl)cc1)c1ccccc1)c1ccccc1` (configuration not stated) was tested, and the Potency was 22.4 µM (active). For `NC(=O)c1cc(N2C(=O)C=CC2=O)ccc1Cl`, the Potency was 35.5 µM (active).
